Measurements from PubChem BioAssay (NCATS).
Records with an inconclusive call do not appear. Activity calls are given as the source filed them. Unless noted, the call rests on the fitted dose curve; in most records, active means well fitted curve in either direction with a large enough effect (not every such curve was filed as active); inconclusive means small, poorly fitted or top-dose-only effect, or another doubt; inactive means flat fitted curve, though single readings scatter.

Tests used:
[1] = target: Lysosomal acid glucosylceramidase (Homo sapiens) (UniProt P04062); assay: Glucocerebrosidase-p2 (AID 348; in the data active means potency below about 10 µM; further: potency means the concentration at half of the fitted maximal effect); settings: purified GBA, blue fluorogenic substrate, 40 min
Procedure, shortened: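 Normal human glucocerebrosidase (0.2 nM) with blue fluorogenic substrate (80 uM final) in citrate/phosphate pH 5.9 with 10mM sodium taurocholate, 0.01% tween-20; 40 min RT, NaOH/glycine stop; fluorescence Ex 365/Em 440; AC50 from a titration from 0.6 nM upwards.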

[2] = AP1 Signaling Pathway (AID 357); settings: ME-180 AP-1-bla reporter, EGF-induced, beta-lactamase ratio, 5 h; at 7.69 µM (top of the series) unless noted;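 further: ME-180 reporter cells stimulated with EGF at its EC50 level; on the % scale 0 is the no-effect control and ±100 the full control effect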
Procedure, shortened: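 In this screen, ME-180 cells in Opti-MEM with 0.5% dialyzed FBS received EC50 EGF and compound titrations for 5 h. AP-1 reporter beta-lactamase was detected via CCF4 ratio, giving AC50 for positive and negative modulators.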

[3] = NFAT Signaling Pathway (AID 444); settings: Jurkat NFAT-bla M1, carbachol, beta-lactamase ratio, 5 h; at 7.69 µM (top of the series) unless noted;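 further: carbachol stimulus at about its EC50 of 1 µM final; on the % scale 0 is the no-effect control and ±100 the full control effect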
Procedure, shortened: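 Jurkat cells carrying an NFAT-driven β-lactamase reporter and co-transfected muscarinic M1 receptor were treated with compound plus carbachol (1 uM final, an EC50 level) for 5 h at 37 °C. CCF4 loading followed for 1 h at RT; 460/530 nm ratio gave %activity.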

[4] = Stat Signaling Pathway (AID 446); settings: ME-180 (cervical carcinoma) SIE beta-lactamase reporter, IL-6 stimulated, 5 h; at 7.69 µM (top of the series) unless noted;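 further: ME-180 cervical cancer cells given 40 pM IL-6 alongside compound; SIE-controlled beta-lactamase reporter measured as 460/530 nm FRET emission ratio; on the % scale 0 is the no-effect control and ±100 the full control effect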
Procedure, shortened: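 Overnight-plated ME-180 cells bearing a STAT Inducible Element beta-lactamase reporter; 5 h co-exposure to compound and 40 pM IL-6; values normalized to 300 pM IL-6 and 125 nM JAK inhibitor controls.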

[5] = target: Glucocorticoid receptor (Homo sapiens) (UniProt P04150); assay: GR-GFP Redistribution (AID 450;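 active means compounds whose dose series gives a full or clear partial fitted curve of increased nuclear translocation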; further: potency means the concentration at half of the fitted maximal effect); settings: U2OS GR-GFP nuclear translocation, laser cytometry, 2 h
[6] = target: Glucocorticoid receptor (Homo sapiens) (UniProt P04150); assay: GR-EFC Redistribution (AID 451; calls by dose curve; further: potency means the concentration at half of the fitted maximal effect); settings: CHO-K1 GR-EFC translocation, beta-gal luminescence, 2 h
Procedure, shortened: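 CHO-K1 cells stably expressing nuclear-localized β-gal enzyme acceptor and GR fused C-terminally to the enzyme donor fragment; ligand-driven nuclear translocation restores β-gal by complementation. Compounds titrated up to 46 uM final, 2 h at 37 °C; luminescence read.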

[7] = target: Mitogen-activated protein kinase 10 (Mus musculus) (UniProt Q61831); assay: JNK3 AlphaScreen Assay (AID 530); settings: JNK3 lysate, c-Jun phosphorylation; series mostly up to 11.4 µM;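 further: kinase came from lysate of stimulated human HepG2 cells; signal reports phosphorylation of biotinylated GST-cJun 1-79 at Ser73 with 10 µM ATP; on the % scale 0 is the no-effect control and ±100 the full control effect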
Procedure, shortened: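 Biotinylated GST-cJun(1-79) served as substrate for JNK3 in HepG2 lysates stimulated with IL-1beta and TNF-alpha. ATP was 10 uM final, pH 7.6. Ser73 phosphorylation was quantified by AlphaScreen (680 nm excitation).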

[8] = target: 3',5'-cyclic-AMP phosphodiesterase 4B (Homo sapiens) (UniProt Q07343); assay: qHTS Assay for Inhibitors of PDE-IV (AID 607; active means well fitted activation curve with a large enough effect in the main read-out, with a control signal flat, not every such curve was filed as active; further: % of control where 0% means no effect); settings: HEK293 ACTOne CNG channel cells, membrane potential fluorescence; series mostly up to 22.9 µM
Procedure, shortened: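 Live HEK293 cells with a modified cyclic nucleotide-gated (CNG) channel report intracellular cAMP via membrane-potential dye fluorescence (ex 535/em 590 nm). Endogenous PDE-IV was targeted. Compounds were tested at up to 22.9 uM final; RO 20-1724 100 uM served as control.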

Sequence of Glucocorticoid receptor (Homo sapiens) (P04150 whole entry, looked up, the tested form may be a part): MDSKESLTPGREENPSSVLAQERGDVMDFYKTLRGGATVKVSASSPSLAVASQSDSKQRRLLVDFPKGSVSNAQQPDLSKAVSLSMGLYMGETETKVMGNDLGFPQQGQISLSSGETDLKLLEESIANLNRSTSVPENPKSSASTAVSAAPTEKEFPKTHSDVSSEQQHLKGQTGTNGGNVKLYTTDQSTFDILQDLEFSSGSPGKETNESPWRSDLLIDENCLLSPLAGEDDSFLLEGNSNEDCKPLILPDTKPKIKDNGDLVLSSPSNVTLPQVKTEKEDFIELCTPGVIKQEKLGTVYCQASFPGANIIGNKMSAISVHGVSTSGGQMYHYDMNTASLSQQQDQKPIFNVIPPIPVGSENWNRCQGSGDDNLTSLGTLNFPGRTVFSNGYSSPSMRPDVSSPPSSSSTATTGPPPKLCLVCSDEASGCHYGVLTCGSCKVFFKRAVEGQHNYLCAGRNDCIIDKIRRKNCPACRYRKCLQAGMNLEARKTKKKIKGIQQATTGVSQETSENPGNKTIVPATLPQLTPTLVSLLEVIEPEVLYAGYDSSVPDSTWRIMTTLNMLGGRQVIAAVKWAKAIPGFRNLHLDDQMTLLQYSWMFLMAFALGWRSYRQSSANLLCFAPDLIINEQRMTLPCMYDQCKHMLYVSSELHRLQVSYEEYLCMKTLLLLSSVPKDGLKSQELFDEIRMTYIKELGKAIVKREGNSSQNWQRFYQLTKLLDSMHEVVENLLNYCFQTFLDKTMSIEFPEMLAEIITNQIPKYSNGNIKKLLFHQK
Sequence of 3',5'-cyclic-AMP phosphodiesterase 4B (Homo sapiens) (Q07343 whole entry, looked up): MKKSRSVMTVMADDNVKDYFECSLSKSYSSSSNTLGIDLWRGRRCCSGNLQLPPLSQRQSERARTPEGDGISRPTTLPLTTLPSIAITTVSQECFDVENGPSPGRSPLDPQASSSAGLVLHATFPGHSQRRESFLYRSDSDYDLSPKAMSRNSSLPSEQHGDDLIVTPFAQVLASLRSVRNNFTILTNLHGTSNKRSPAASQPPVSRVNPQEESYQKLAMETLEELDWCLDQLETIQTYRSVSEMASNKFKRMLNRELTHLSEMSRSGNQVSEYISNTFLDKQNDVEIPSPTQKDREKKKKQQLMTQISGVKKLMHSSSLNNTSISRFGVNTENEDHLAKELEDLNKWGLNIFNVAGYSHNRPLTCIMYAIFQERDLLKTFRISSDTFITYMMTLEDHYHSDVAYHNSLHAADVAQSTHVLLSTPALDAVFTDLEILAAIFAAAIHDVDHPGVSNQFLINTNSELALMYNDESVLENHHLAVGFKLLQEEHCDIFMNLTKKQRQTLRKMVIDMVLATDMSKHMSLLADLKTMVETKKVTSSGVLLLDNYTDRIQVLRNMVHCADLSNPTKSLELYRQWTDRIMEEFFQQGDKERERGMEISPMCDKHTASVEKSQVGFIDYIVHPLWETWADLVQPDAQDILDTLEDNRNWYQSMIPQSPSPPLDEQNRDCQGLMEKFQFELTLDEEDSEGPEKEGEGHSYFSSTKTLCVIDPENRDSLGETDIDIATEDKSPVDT
Sequence of Lysosomal acid glucosylceramidase (Homo sapiens) (P04062 whole entry, looked up): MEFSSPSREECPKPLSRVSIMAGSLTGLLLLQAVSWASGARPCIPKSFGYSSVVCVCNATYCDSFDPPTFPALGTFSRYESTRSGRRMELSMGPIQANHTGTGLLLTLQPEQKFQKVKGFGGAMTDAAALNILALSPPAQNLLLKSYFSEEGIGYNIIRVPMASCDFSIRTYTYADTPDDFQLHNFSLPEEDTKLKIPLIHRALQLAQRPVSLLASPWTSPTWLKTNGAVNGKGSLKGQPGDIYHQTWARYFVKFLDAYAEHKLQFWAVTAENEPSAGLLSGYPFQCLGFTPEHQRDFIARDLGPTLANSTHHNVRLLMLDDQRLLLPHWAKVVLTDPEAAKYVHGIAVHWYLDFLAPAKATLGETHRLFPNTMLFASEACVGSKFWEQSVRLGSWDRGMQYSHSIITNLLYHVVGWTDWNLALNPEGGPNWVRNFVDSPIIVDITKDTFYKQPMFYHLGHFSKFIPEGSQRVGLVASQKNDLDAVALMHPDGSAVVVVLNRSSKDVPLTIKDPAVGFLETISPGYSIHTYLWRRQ

O=C(O)/C(Cc1ccc([N+](=O)[O-])cc1)=N/O
inactive: Potency [1] > 11.4 µM | activity change, negative = inhibition [2] 3.45% | activity change, negative = inhibition [3] -0.295% | activity, negative = inhibition [4] 7.71% | Potency [5] > 46 µM | Potency [6] > 9.22 µM | Potency [7] | Potency [8]

NCCOC[C@H](N)C(=O)O
inactive: Potency [1] > 11.4 µM | activity change, negative = inhibition [2] 3.26% | activity change, negative = inhibition [3] 11.6% | activity, negative = inhibition [4] -1.46% | Potency [5] > 46 µM | Potency [6] > 9.22 µM | Potency [7] | Potency [8]

O=C(O)Cc1c[nH]c2ccc(F)cc12
inactive: Potency [1] > 11.4 µM | activity change, negative = inhibition [2] 0.0381% | activity change, negative = inhibition [3] 24.2% | activity, negative = inhibition [4] 5.52% | Potency [5] > 46 µM | Potency [6] > 9.22 µM | Potency [7] | Potency [8]

N#C[C@H](C(=O)O)C(c1c(Cl)cccc1Cl)[C@H](C#N)C(=O)O
inactive: Potency [1] > 11.4 µM | activity change, negative = inhibition [2] 1.46% | activity change, negative = inhibition [3] 5.02% | activity, negative = inhibition [4] 5.11% | Potency [5] > 46 µM | Potency [6] > 9.22 µM | Potency [7] | Potency [8]

CC(C)[C@@H](C(=O)O)N1C(=O)c2ccccc2C1=O
inactive: Potency [1] > 11.4 µM | activity change, negative = inhibition [2] -2.02% | activity change, negative = inhibition [3] -8.21% | activity, negative = inhibition [4] 2.83% | Potency [5] > 46 µM | Potency [6] > 9.22 µM | Potency [7] | Potency [8]

CN(C)c1ccc2nc3c(C(=O)O)cc(=O)c(O)c-3oc2c1
inactive: Potency [1] > 11.4 µM | activity change, negative = inhibition [2] -7.19% | activity change, negative = inhibition [3] 4.18% | activity, negative = inhibition [4] -14.8% | Potency [5] > 46 µM | Potency [6] > 9.22 µM | Potency [7] | Potency [8]

O=CNc1ncn[nH]1
inactive: Potency [1] > 11.4 µM | activity change, negative = inhibition [2] -1.52% | activity change, negative = inhibition [3] -0.432% | activity, negative = inhibition [4] 8.03% | Potency [5] > 46 µM | Potency [6] > 9.22 µM | Potency [7] | Potency [8]

C/C(=N/NC(=O)c1ccncc1)c1ccccc1Cl
inactive: Potency [1] > 11.4 µM | activity change, negative = inhibition [2] 12.5% | activity change, negative = inhibition [3] 8.3% | activity, negative = inhibition [4] -2.05% | Potency [5] > 46 µM | Potency [6] > 9.22 µM | Potency [7] | Potency [8]

COC(=O)c1cc(=O)[nH]c(=O)[nH]1
inactive: Potency [1] > 11.4 µM | activity change, negative = inhibition [2] 9.08% | activity change, negative = inhibition [3] 1.11% | activity, negative = inhibition [4] -3.43% | Potency [5] > 46 µM | Potency [6] > 9.22 µM | Potency [7] | Potency [8]

NNC(=O)[C@@H](O)[C@H](O)C(=O)NN
inactive: Potency [1] > 11.4 µM | activity change, negative = inhibition [2] -1.69% | activity change, negative = inhibition [3] 10.2% | activity, negative = inhibition [4] -2.25% | Potency [5] > 46 µM | Potency [6] > 9.22 µM | Potency [7] | Potency [8]

C[N+]1(CCN=C=NC2CCCCC2)CCOCC1
inactive: Potency [1] > 11.4 µM | activity change, negative = inhibition [2] 9.01% | activity change, negative = inhibition [3] -4.19% | activity, negative = inhibition [4] -0.107% | Potency [5] > 46 µM | Potency [6] > 9.22 µM | Potency [7] | Potency [8]

CSc1ccc(NC(=O)[C@H]2CCCC[C@@H]2C(=O)O)cc1
inactive: Potency [1] > 11.4 µM | activity change, negative = inhibition [2] 2.18% | activity change, negative = inhibition [3] 4.17% | activity, negative = inhibition [4] 3.36% | Potency [5] > 46 µM | Potency [6] > 9.22 µM | Potency [7] | Potency [8]

CCN1CCC(O)([C@H](C(=O)O)c2ccccc2)CC1
inactive: Potency [1] > 11.4 µM | activity change, negative = inhibition [2] -5.97% | activity change, negative = inhibition [3] 16.2% | activity, negative = inhibition [4] 16.9% | Potency [5] > 46 µM | Potency [6] > 9.22 µM | Potency [7] | Potency [8]

NC(N)=N[C@H](CC(=O)O)c1ccccc1
inactive: Potency [1] > 11.4 µM | activity change, negative = inhibition [2] 5.91% | activity change, negative = inhibition [3] 1.32% | activity, negative = inhibition [4] 3.35% | Potency [5] > 46 µM | Potency [6] > 9.22 µM | Potency [7] | Potency [8]

CCOc1ccc(N=NS(=O)(=O)O)cc1
inactive: Potency [1] > 11.4 µM | activity change, negative = inhibition [2] 8.26% | activity change, negative = inhibition [3] -0.735% | activity, negative = inhibition [4] 8.88% | Potency [5] > 46 µM | Potency [6] > 9.22 µM | Potency [7] | Potency [8]

Clc1cccc(Cl)c1C(Nc1nncs1)Nc1nncs1
inactive: Potency [1] > 11.4 µM | activity change, negative = inhibition [2] -1.25% | activity change, negative = inhibition [3] 2.41% | activity, negative = inhibition [4] -3.83% | Potency [5] > 46 µM | Potency [6] > 9.22 µM | Potency [7] | Potency [8]

CC(C)(CO)N1CCN(C(=S)Nc2ccccc2)CC1
inactive: Potency [1] > 11.4 µM | activity change, negative = inhibition [2] 7.77% | activity change, negative = inhibition [3] 17.5% | activity, negative = inhibition [4] -2.59% | Potency [5] > 46 µM | Potency [6] > 9.22 µM | Potency [7] | Potency [8]
